Source: PubChem BioAssay
LYPLA2 counter: LYPLA2 (human) inhibition in PME1 counter-screen. recombinant LYPLA2, FP-Rh probe fluorescence polarization. actives 0.38% (n = 320,000). O95372. inhibition, % at 5.9 µM;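 active = inhibition above the screen-wide mean plus 3 SD, limit set per campaign, cut at about 26% in these data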;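 note: 0% = LYPLA2 with DMSO and 100% = wells lacking LYPLA2 enzyme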
LYPLA1 inh: blocks human lysophospholipase 1, a PME1 counter-screen; recombinant LYPLA1, FP-Rh probe fluorescence polarization; actives 0.16% (n = 320,000); O75608; inhibition, % at 5.9 µM;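 active = inhibition above the mean of all tested compounds plus 3 SD, set per campaign, cut at about 14% in these data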;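 note: inhibitors block serine hydrolase probe labeling of LYPLA1 so polarization falls; 0% = enzyme with DMSO and 100% = wells lacking LYPLA1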
Target sequence (O75608 whole entry, looked up): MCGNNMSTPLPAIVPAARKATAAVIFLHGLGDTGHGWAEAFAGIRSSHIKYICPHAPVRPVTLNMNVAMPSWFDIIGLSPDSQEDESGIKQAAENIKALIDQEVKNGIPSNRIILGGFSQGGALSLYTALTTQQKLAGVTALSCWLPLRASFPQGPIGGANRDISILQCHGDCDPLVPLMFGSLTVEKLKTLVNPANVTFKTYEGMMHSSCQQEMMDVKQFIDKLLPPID
PME-1 inh: PME-1 (human) inhibition. recombinant PME-1, FP-Rh probe fluorescence polarization. inhibition, % at 5.9 µM. actives 0.53% (n = 320,000);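 active = inhibition above the campaign mean of all compounds plus 3 SD, cut at about 26% in these data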;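 note: competitive labeling of PME-1 active site by serine hydrolase directed probe; 0% = PME-1 with DMSO and 100% = wells lacking PME-1 enzyme; inhibitors block probe labeling so polarization falls and inhibition rises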
Fam108B inh: blocks mouse Fam108B hydrolase in RBBP9 counter-screen | recombinant Fam108B, FP-Rh probe fluorescence polarization | inhibition, % at 9.51 µM | actives 0.33% (n = 300,000);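 active = inhibition above the screen mean inhibition plus 3 SD, computed separately per campaign, cut at about 18% in these data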;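 note: inhibitors lower polarization as less probe binds the enzyme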
GSTO1 counter: counter-screen for RBBP9 inhibitors: inhibitors of human GSTO1; P78417; recombinant GSTO1, activity-based probe fluorescence polarization; inhibition, % at 5.96 µM; actives 1.1% (n = 300,000); AID 1974;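 active = inhibition above the campaign mean inhibition plus 3 SD, cut at about 35% in these data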;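 note: 0% = GSTO1-1 with DMSO and 100% = wells lacking GSTO1-1 enzyme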
Target sequence (P78417 whole entry, looked up): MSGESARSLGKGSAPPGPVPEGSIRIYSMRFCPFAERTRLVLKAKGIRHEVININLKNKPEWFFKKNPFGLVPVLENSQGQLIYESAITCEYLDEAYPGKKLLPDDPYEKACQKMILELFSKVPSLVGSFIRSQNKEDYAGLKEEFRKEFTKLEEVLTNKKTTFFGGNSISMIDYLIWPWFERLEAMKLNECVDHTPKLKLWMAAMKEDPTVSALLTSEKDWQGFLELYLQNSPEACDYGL
PAD4 inh: blocks human protein arginine deiminase 4 | Q9UM07 | inhibition, % at 6.36 µM | AID 485272 | recombinant PAD4, RCA probe fluorescence polarization | actives 0.41% (n = 330,000);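 active = percent inhibition above a cutoff equal to the mean of all tested compounds plus 3 SD, cut at about 15% in these data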;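 note: 0% = PAD4 with RCA probe and DMSO and 100% = probe without PAD4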
LYPLA1 conf: counter-screen for PME1 inhibitors: confirmation of human LYPLA1 inhibitors | AID 2233 | shares compounds with LYPLA1 inh | actives 69% (n = 480) | inhibition, % at 5.9 µM | recombinant LYPLA1, FP-Rh probe fluorescence polarization;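 active = mean inhibition across replicates above the hit cutoff set in the primary screen, cut at about 15% in these data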;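 note: loss of FP-Rh probe labeling of LYPLA1 seen as lower polarization; 0% = LYPLA1 with DMSO and 100% = wells lacking LYPLA1 enzyme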
LYPLA2 conf: LYPLA2 (human) inhibition, confirmation counter-screen | shares compounds with LYPLA2 counter | recombinant LYPLA2, FP-Rh probe fluorescence polarization | actives 72% (n = 1,100) | AID 2232 | inhibition, % at 5.9 µM;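 active = mean inhibition across replicates above the hit cutoff set in the primary screen, cut at about 26% in these data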;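 note: blocked labeling of the enzyme by serine hydrolase FP-Rh probe lowers polarization; 0% = enzyme with DMSO and 100% = wells lacking LYPLA2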
PAD4 confirm: confirmation of human PAD4 inhibitors; shares compounds with PAD4 inh; recombinant PAD4, RCA probe fluorescence polarization; inhibition, % at 6.36 µM; actives 28% (n = 1,200); AID 488796;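 active = mean inhibition across replicates above the hit cutoff set by the earlier primary screen, cut at about 15% in these data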;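 note: inhibitors block active-site labeling by the probe so polarization falls; 0% = PAD4 with probe and DMSO and 100% = probe without PAD4 enzyme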
* marks the source's active call; other numbers are inactive results; · = not tested or not shown; + = active, no number. Compounds with a hit are over-represented: about 1.8% of the library has one in this group of screens.

SMILES	LYPLA2 counter	LYPLA1 inh	PME-1 inh	Fam108B inh	GSTO1 counter	PAD4 inh	LYPLA1 conf	PAD4 confirm	others
COc1ccccc1C1=NOC(COc2ccc3c(C)cc(=O)oc3c2)C1 (configuration not stated)	7	2	1	-7	3	-1	·	·
COc1ccc(OC)c2c1C(=O)c1ccccc1C2=O	22	22*	28*	16	10	41*	4	38*
CC1CCCCC1NC(=O)c1ccc(-n2cncn2)cc1 (configuration not stated)	·	·	·	·	·	-9	·	·
Nc1nc(NCc2ccco2)nc(N2CCN(Cc3ccccc3)CC2)c1[N+](=O)[O-]	48*	29*	5	0	-11	10	42*	·	LYPLA2 conf=48*
Cc1ccc(NS(=O)(=O)c2cccc(C(=O)N3CCN(c4ncccn4)CC3)c2)cc1	50*	24*	31*	·	·	36*	-1	3	LYPLA2 conf=2
COc1cccc(Nc2nc(-c3ccccc3O)nc3ccccc23)c1	-27	-23	-17	-7	-22	0	·	·
O=[N+]([O-])c1cccc(/C=N/N2CCN(Cc3ccc(Cl)cc3)CC2)c1	41*	29*	7	0	-2	1	37*	·	LYPLA2 conf=53*
Cc1ccc(NC(=O)c2cccc(C(=O)Nc3ccc(C)cc3C(=O)O)c2)c(C(=O)O)c1	-3	1	2	-5	-43	-1	·	·
Cc1ccc(NCc2ccccc2OCc2ccccc2F)cc1	4	-1	-2	3	7	-5	·	·
COc1cc(C(=O)Nc2cc(C)ccn2)ccc1OCC(=O)N1CCOCC1	3	-5	-5	-2	0	-1	·	·
Cc1cc(C(=O)CSc2nnc(N)s2)c(C)n1-c1c(C)n(C)n(-c2ccccc2)c1=O	4	-2	-1	4	17	-5	·	·
CN(C)C(=O)c1cc(C(=O)c2ccccc2Cl)c[nH]1	-6	-1	-1	-2	-1	-1	·	·
Cc1ccc(-c2ccccc2NC(=O)CS(=O)CC(=O)Nc2ccc(C)c(Cl)c2)o1 (configuration not stated)	59*	46*	45*	0	28	113*	3	2	LYPLA2 conf=9
COc1ccc(C(CNC(=O)COc2ccc(-c3ccccc3)cc2)N2CCOCC2)cc1 (configuration not stated)	44*	45*	5	1	-6	3	57*	·	LYPLA2 conf=45*
Cc1ccc(NC(=O)CCc2ccc(C)o2)c(C)c1	-12	-6	-4	-4	8	5	·	·
CCOC(=O)CCc1c(C)nc(SCc2ccc(C(=O)O)cc2)c(C#N)c1C	43*	20*	-1	-1	4	0	39*	·	LYPLA2 conf=59*
COc1cc(CNc2ccc(O)cc2)cc(Br)c1OCc1ccccc1F	18	18*	42*	9	86*	28*	-1	8
O=C(NCCNC(=O)c1cc(OCC(F)(F)F)ccc1OCC(F)(F)F)Nc1cccc(C(F)(F)F)c1	61*	33*	-5	2	-5	4	44*	·	LYPLA2 conf=50*
O=C(Nc1ccc2c(c1)OCO2)[C@@H]1[C@@H]2C(=O)N(C3CCCCC3)C(=O)[C@@H]2C2c3ccccc3C=CN21 (some centres not stated)	6	-2	4	8	15	-9	·	·
Cc1cc(O)ccc1N/C=C1\CCCC1=O	15	19*	24	8	29	41*	3	0
Cc1ccc(C2CC(=O)Oc3cc(O)ccc32)cc1 (configuration not stated)	23	22*	23	15	27	60*	18*	63*
O=C(N/N=C/c1sc(N2CCOCC2)nc1-c1ccccc1)c1ccccc1Cl	5	1	0	5	4	-2	·	·
O=C(c1ccccc1)N(CCN1CCOCC1)C1(C(=O)Nc2ccccc2)CCCCC1	6	4	-7	-4	4	-3	·	·
COc1cccc(Nc2nc3ccccc3nc2NS(=O)(=O)c2cccs2)c1	-1	2	20	6	29	-2	·	·
